Dicer inh: blocks human Dicer maturation of pre-miR-21 | Q9UPY3 | cat-ELCCA pre-miR-21 Dicer processing, chemiluminescence; hits give high values | z-score at 25 µM | 47,000 tested, 6% active; in the data active means z-score above about 3, passing the limit was not always enough;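 further: higher signal means more uncleaved substrate so more Dicer inhibition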
Numbers stand for hits; . = inactive. Shown is part of a subset that was picked to be rich in hits.

SMILES	Dicer inh
Cc1cc(C)c(Nc2nc(-c3c(-c4ccccc4)noc3C)cs2)c(C)c1	.
S=C1CC(c2ccccc2)Sc2ccccc2N1 (stereo not given)	.
CCCOc1ccc(-c2cc(OCC)c3c(C)oc(C)c3c(=O)c2)cc1	.
O=C1CCC(=O)N1CNc1ccccc1C(F)(F)F	.
COc1ccc(-c2csc(Nc3ncccn3)n2)cc1OC	.
O=c1oc(-c2ccc(Cl)c(Cl)c2)nn1-c1ncc(C(F)(F)F)cc1Cl	.
O=C(O)CSc1c(Cl)cc(Cl)cc1Cl	.
O=C(O)CC(C(=O)O)c1c[nH]c2ccccc12 (stereo not given)	.
O=C(Cn1cc(C(=O)C2CCCCC2)c2ccccc21)NC1CCCC1	.
COc1cccc(C2C3=C(Nc4c2c(=O)[nH]c(=O)n4C)c2ccccc2C3=O)c1 (stereo not given)	.
CCCCOC(=O)c1cc([N+](=O)[O-])cc2c1-c1ccc([N+](=O)[O-])cc1/C2=N\O	.
COC(=O)c1cn(C(=O)c2ccco2)c2ccccc12	.
O=C1c2oc3ccccc3c(=O)c2C(c2cccc(Cl)c2)N1c1ccccn1 (stereo not given)	.
Cc1noc(C)c1NC(=O)NC1CCCc2ccccc21 (stereo not given)	.
CC(C)(CC(=O)O)CC(=O)Nc1ccccc1N1CCCCC1	.
Cc1ccc(-c2noc(COc3ccc(Cl)cc3C)n2)cc1	5.7
NC(=O)c1c(NC(=O)c2ccccc2C(=O)O)sc2c1CCCC2	.
C=CCSc1nc(C)c2ccccc2n1	.
CC(C)(C)NC(=O)c1cc2ccccc2o1	4.2
Cc1ccc2nc(SCc3nc(-c4ccccc4C)no3)[nH]c2c1	3
CCOC(=O)CSc1nc(NC)c2c3c(sc2n1)CCCC3	3.2
CC(=O)OCc1cc(/C=N/N(C(C)=O)c2ccccc2)nn1-c1ccccc1	3.5
Cc1cc(OCOc2ccc(Cl)c(C)c2)ccc1Cl	.
CC(C(=O)NNS(=O)(=O)c1cccc(C(F)(F)F)c1)n1nnc(-c2cc(C(F)(F)F)cc(C(F)(F)F)c2)n1 (stereo not given)	.
CS(=O)(=O)c1ccc2nc(NC(=O)c3cc4ccccc4o3)sc2c1	4.2
SMILES	Dicer inh
O=C(CN1CCc2ccccc21)N1CCc2ccccc21	.
COc1ccc(NC(=O)N=S2CCN(S(=O)(=O)c3ccc(Cl)cc3)CC2)cc1	.
CCOc1cc(C2C(C(=O)OC3CCCC3)=C(C)NC3=C2C(=O)CCC3)cc(Br)c1O (stereo not given)	.
Cc1cc(C)c2nc(NCc3ccccc3O)sc2c1	.
COc1cccc2c1OC(CCSC)N1N=C(c3cc(C)ccc3O)CC21 (stereo not given)	.
COC(=O)CSC1=C(C#N)C(c2ccccc2Cl)C(C(=O)OC)C(=O)N1 (stereo not given)	.
COc1ccc(/C(O)=C2\C(=O)C(=O)N(CCCN3CCOCC3)C2c2ccc(OC)cc2)cc1 (stereo not given)	.
CCOc1ccc(-c2n[nH]c(C)c2Oc2ccc(F)cc2)c(O)c1	.
COc1ccc(C2=CC(c3ccccc3Cl)n3nc(CCCO)nc3N2)cc1 (stereo not given)	.
Cc1sc2nc(SCC(=O)N3CCCCC3)[nH]c(=O)c2c1C	.
COc1cc(C2C3=C(CCCC3=O)Nc3nc(SCc4ccccc4F)[nH]c(=O)c32)ccc1O (stereo not given)	.
c1ccc(CNc2nc(-c3ccccc3)ns2)cc1	.
O=C(c1ccc2c(c1)OCCO2)c1ccccc1Br	.
O=C1NC(c2ccc(Cl)cc2)Nc2ccccc21 (stereo not given)	.
CC1(C)C2CCC1(CS(=O)(=O)N1CCCN(c3nc4ccc(Cl)cc4s3)CC1)C(=O)C2 (stereo not given)	.
CCOc1cccc(C(c2c[nH]c3ccccc23)c2c[nH]c3ccccc23)c1O	6.4
CN(Cc1ccccc1)C(=O)CSc1nc(-c2ccco2)cc(C(F)(F)F)n1	.
CC(=O)c1sc2ccc(C)cc2c1C	.
COC(=O)c1c(NC(=O)c2ccccc2C(=O)O)sc2c1CCC2	3.06
C=CCN1C(=O)C2(/C(=C(/O)c3ccccc3)C(=O)C(=O)N2CCCN(C)C)c2ccccc21 (stereo not given)	4
CCCCOc1ccc(C2c3c(oc4ccccc4c3=O)C(=O)N2c2ccccn2)cc1 (stereo not given)	.
CCNC(=S)Nc1ccc(C)cc1C	.
O=c1[nH]cnc2c1cnn2-c1ccccc1	3.6
O=c1nc(-c2ccc(Cl)cc2)c2ccccc2[nH]1	.
CCOc1cccc(C(Nc2ccccn2)c2ccc3ccc(C)nc3c2O)c1O (stereo not given)	.
SMILES	Dicer inh
CCOC(=O)c1c(-c2ccc(F)cc2)csc1N	.
O=C(Nc1ccc(F)cc1F)c1sc2ccccc2c1Cl	.
Nc1c2c(nc3cccc(F)c13)OCCC2	.
CC1=N/C(=C\c2cc(F)cc(F)c2)C(=O)O1	.
CCOC(=O)C1=C(C)NC2=C(C(=O)CC(C)(C)C2)C1c1ccc(OC)cc1 (stereo not given)	.
O=C(Nc1ccc(F)cc1F)C(=S)NCc1cccs1	.
Cn1c(=O)c(-c2ccccc2)c(O)c2ccccc21	.
COc1ccccc1OCCC(=O)O	.
CCn1c(=O)n(CC)c2cc3nc4c(nc3cc21)C(=O)c1ccccc1-4	.
CN(C)c1ccc(/C=N/NC(=O)N/N=C/c2ccc(N(C)C)cc2Cl)c(Cl)c1	.
O=C(Nc1cnn(Cc2ccc(F)cc2)c1)c1nc2ncccn2n1	.
COc1ccccc1NC(=O)Nc1ccccc1OC	.
O=c1[nH]cnc2c1oc1nc(-c3ccc(Cl)cc3)cc(-c3ccco3)c12	6.51
COc1cccc(N2C(=O)C3ON(c4ccccc4)C(c4ccccc4O)C3C2=O)c1 (stereo not given)	3.9
COc1ccc(-c2nn3c(-c4ccccc4)nnc3s2)cc1	.
O=C(Nc1nnc(C(F)(F)F)s1)c1c(F)cccc1F	.
Cc1cccc(C)c1OCC(O)CN1C(=O)NC(C)(C)C1=O (stereo not given)	.
NNC(=O)c1oc2nc(-c3ccc(Cl)cc3)cc(-c3ccccc3)c2c1N	.
O=C1C(=O)N(CN2CCc3ccccc3C2)c2ccc(Br)cc21	.
COc1cc(/C=N/NC(=O)c2ccccc2N)cc(OC)c1OC	3.3
COc1cc(C2c3c(oc4ccccc4c3=O)C(=O)N2c2ccccn2)ccc1OCc1ccccc1 (stereo not given)	.
CCCCOc1cccc(C2c3c(oc4ccccc4c3=O)C(=O)N2c2ccccn2)c1 (stereo not given)	3.2
O=c1oc(-c2ccccc2F)nc2ccccc12	.
Cc1ccc(C(=O)c2ccccc2C(=O)O)cc1C	.
c1ccc(-c2noc(CSc3nnc(-c4ccco4)n3-c3ccccc3)n2)cc1	.
O=[N+]([O-])c1ccc(-c2ncc3ccccn23)cc1	.
Brc1ccc(-c2noc(CSc3nc4ccccc4[nH]3)n2)cc1	.
Nc1cc(=O)[nH]c2nnc(SCc3cccc(Oc4ccccc4)c3)n12	.
COc1ccccc1-c1noc(CSc2nc(N)cc(=O)[nH]2)n1	.
